# Data taken from the supplement of paper PMC6992640.
# ± gives the standard deviation of the averaged measurements.
# Legend:
# HCI03 = cells of an ER-positive luminal breast cancer xenograft; test: cell viability (% of vehicle); higher = less cytotoxic; settings: 10 µM; 72 h
# HCI11 = cells of an ER-positive luminal breast cancer xenograft; test: as above; settings: 10 µM; 72 h
# HCI13 = cells of an ER-positive luminal breast cancer xenograft; test: as above; settings: 10 µM; 72 h
# HCI16 = cells of a triple-negative basal-like breast cancer xenograft; test: as above; settings: 10 µM; 72 h
# WHIM2 = cells of a triple-negative basal-like breast cancer xenograft; test: as above; settings: 10 µM; 72 h
# HCI09 = cells of a triple-negative luminal androgen receptor type breast cancer xenograft; test: as above; settings: 10 µM; 72 h
# UCD52 [1] = cells of a triple-negative basal-like breast cancer xenograft; test: as above; settings: 10 µM; 72 h
# HCI01 = cells of a triple-negative basal-like breast cancer xenograft; test: cell viability of combination (% of vehicle); higher = less cytotoxic; settings: 1 µM; 72 h; partner dose: 10 nM
# Protocol: (§1)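 PDX cells were treated for 72 h with each drug at 1 µM plus carfilzomib (10 nM; 100 nM for WHIM2). Luciferase viability is expressed as percent of vehicle.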
# UCD52 [2] = test: as above; settings: 1 µM; 72 h; partner dose: 10 nM
# Protocol: as §1
smiles,measurement,setting,value
CC(C=CC1=C(C)CCCC1(C)C)=CC=CC(C)=CC(=O)O [Tretinoin (Aberela)],cell viability,HCI03,143
same,cell viability,HCI11,149
same,cell viability,HCI13,146 ± 12
same,cell viability,HCI16,175
same,cell viability,WHIM2,58.5 ± 19
CC12CCC(=O)C=C1C1CC1C1C2CCC2(C)C1C1CC1C21CCC(=O)O1 (stereo not given) [Drospirenone],cell viability,HCI03,150
same,cell viability,HCI09,178 ± 190
same,cell viability,HCI13,84.8 ± 24
same,cell viability,WHIM2,39.5 ± 12
CNC(=O)c1ccccc1Sc1ccc2c(C=Cc3ccccn3)n[nH]c2c1,cell viability,HCI11,158
same,cell viability,HCI16,150
same,cell viability,UCD52 [1],191 ± 4.7
COc1cc2nccc(Oc3ccc(NC(=O)Nc4cc(C)on4)c(Cl)c3)c2cc1OC [Tivozanib (AV-951)] + CC(C)C[C@H](NC(=O)[C@H](CCc1ccccc1)NC(=O)CN1CCOCC1)C(=O)N[C@@H](Cc1ccccc1)C(=O)N[C@@H](CC(C)C)C(=O)[C@@]1(C)CO1 [Carfilzomib],cell viability of combination,HCI01,97.5
same,cell viability of combination,UCD52 [2],48.9
Cl.OC(CNCC(O)C1CCc2cc(F)ccc2O1)C1CCc2cc(F)ccc2O1 (stereo not given) [Nebivolol] + CC(C)C[C@H](NC(=O)[C@H](CCc1ccccc1)NC(=O)CN1CCOCC1)C(=O)N[C@@H](Cc1ccccc1)C(=O)N[C@@H](CC(C)C)C(=O)[C@@]1(C)CO1 [Carfilzomib],cell viability of combination,HCI01,72.5
same,cell viability of combination,UCD52 [2],64.3
Nc1nc2ccc(OC(F)(F)F)cc2s1 [Riluzole],cell viability,HCI03,158
same,cell viability,HCI11,162
same,cell viability,HCI13,161 ± 27
same,cell viability,HCI16,139
same,cell viability,UCD52 [1],175 ± 15
same,cell viability,WHIM2,145 ± 7.3
Clc1ccc(COC(Cn2ccnc2)c2ccc(Cl)cc2Cl)cc1.O=[N+]([O-])O (stereo not given) [Econazole nitrate] + CC(C)C[C@H](NC(=O)[C@H](CCc1ccccc1)NC(=O)CN1CCOCC1)C(=O)N[C@@H](Cc1ccccc1)C(=O)N[C@@H](CC(C)C)C(=O)[C@@]1(C)CO1 [Carfilzomib],cell viability of combination,HCI01,89.1
same,cell viability of combination,UCD52 [2],59.8
CO[C@H]1C[C@@H]2CC[C@@H](C)[C@@](O)(O2)C(=O)C(=O)N2CCCC[C@H]2C(=O)O[C@H]([C@H](C)C[C@@H]2CC[C@@H](O)[C@H](OC)C2)CC(=O)[C@H](C)/C=C(\C)[C@@H](O)[C@@H](OC)C(=O)[C@H](C)C[C@H](C)/C=C/C=C/C=C/1C [Rapamycin (Sirolimus)] + CC(C)C[C@H](NC(=O)[C@H](CCc1ccccc1)NC(=O)CN1CCOCC1)C(=O)N[C@@H](Cc1ccccc1)C(=O)N[C@@H](CC(C)C)C(=O)[C@@]1(C)CO1 [Carfilzomib],cell viability of combination,HCI01,68.3
same,cell viability of combination,UCD52 [2],49.1
CC(O)=C(C#N)C(=O)Nc1ccc(C(F)(F)F)cc1 [Teriflunomide],cell viability,HCI11,162
same,cell viability,HCI13,196 ± 48
same,cell viability,HCI16,200
"O=C(CCCCCCC(=O)Nc1ccccc1)NO [Vorinostat (SAHA, MK0683)]",cell viability,HCI09,46.1 ± 37
same,cell viability,HCI11,21.7
same,cell viability,HCI13,61 ± 23
same,cell viability,WHIM2,47.5 ± 4.1
CCCCc1nc2cc(C=CC(=O)NO)ccc2n1CCN(CC)CC [Pracinostat (SB939)],cell viability,HCI09,56.2 ± 49
same,cell viability,HCI11,6.31
same,cell viability,HCI13,88.1 ± 21
same,cell viability,WHIM2,64.9 ± 4.9
COc1ccc(C=CC(=O)Nc2ccccc2C(=O)O)cc1OC [Tranilast],cell viability,HCI11,87.9
same,cell viability,HCI16,108
same,cell viability,UCD52 [1],116 ± 8.9
CNCCC(Oc1ccc(C(F)(F)F)cc1)c1ccccc1.Cl (stereo not given) [Fluoxetine HCl] + CC(C)C[C@H](NC(=O)[C@H](CCc1ccccc1)NC(=O)CN1CCOCC1)C(=O)N[C@@H](Cc1ccccc1)C(=O)N[C@@H](CC(C)C)C(=O)[C@@]1(C)CO1 [Carfilzomib],cell viability of combination,HCI01,72.4
same,cell viability of combination,UCD52 [2],52.6
CCCCc1oc2ccc(NS(C)(=O)=O)cc2c1C(=O)c1ccc(OCCCN(CCCC)CCCC)cc1 [Dronedarone] + CC(C)C[C@H](NC(=O)[C@H](CCc1ccccc1)NC(=O)CN1CCOCC1)C(=O)N[C@@H](Cc1ccccc1)C(=O)N[C@@H](CC(C)C)C(=O)[C@@]1(C)CO1 [Carfilzomib],cell viability of combination,HCI01,76.1
same,cell viability of combination,UCD52 [2],59.3
COc1cc2c(Oc3ccc4[nH]c(C)cc4c3F)ncnc2cc1OCCCN1CCCC1 [Cediranib (AZD217)] + CC(C)C[C@H](NC(=O)[C@H](CCc1ccccc1)NC(=O)CN1CCOCC1)C(=O)N[C@@H](Cc1ccccc1)C(=O)N[C@@H](CC(C)C)C(=O)[C@@]1(C)CO1 [Carfilzomib],cell viability of combination,HCI01,80.6
same,cell viability of combination,UCD52 [2],31.6
CNC(=O)c1cc(Oc2ccc(NC(=O)Nc3ccc(Cl)c(C(F)(F)F)c3)cc2)ccn1.Cc1ccc(S(=O)(=O)O)cc1 [Sorafenib Tosylate] + CC(C)C[C@H](NC(=O)[C@H](CCc1ccccc1)NC(=O)CN1CCOCC1)C(=O)N[C@@H](Cc1ccccc1)C(=O)N[C@@H](CC(C)C)C(=O)[C@@]1(C)CO1 [Carfilzomib],cell viability of combination,HCI01,70.3
same,cell viability of combination,UCD52 [2],52.6
Cl.Cl.O=C1c2c(O)ccc(O)c2C(=O)c2c(NCCNCCO)ccc(NCCNCCO)c21 [Mitoxantrone HCl] + CC(C)C[C@H](NC(=O)[C@H](CCc1ccccc1)NC(=O)CN1CCOCC1)C(=O)N[C@@H](Cc1ccccc1)C(=O)N[C@@H](CC(C)C)C(=O)[C@@]1(C)CO1 [Carfilzomib],cell viability of combination,HCI01,74.1
same,cell viability of combination,UCD52 [2],30
COc1cc(Nc2c(C#N)cnc3cc(OCCCN4CCN(C)CC4)c(OC)cc23)c(Cl)cc1Cl [Bosutinib (SKI-606)] + CC(C)C[C@H](NC(=O)[C@H](CCc1ccccc1)NC(=O)CN1CCOCC1)C(=O)N[C@@H](Cc1ccccc1)C(=O)N[C@@H](CC(C)C)C(=O)[C@@]1(C)CO1 [Carfilzomib],cell viability of combination,HCI01,70.1
same,cell viability of combination,UCD52 [2],35.3
CNCCC(Oc1cccc2ccccc12)c1cccs1.Cl (stereo not given) [Duloxetine HCl] + CC(C)C[C@H](NC(=O)[C@H](CCc1ccccc1)NC(=O)CN1CCOCC1)C(=O)N[C@@H](Cc1ccccc1)C(=O)N[C@@H](CC(C)C)C(=O)[C@@]1(C)CO1 [Carfilzomib],cell viability of combination,HCI01,81.6
same,cell viability of combination,UCD52 [2],62.4
CN(C(=O)CN(CCO)CC(=O)N(C)C(C)(C)Cc1ccccc1)C(C)(C)Cc1ccccc1 [Oxethazaine] + CC(C)C[C@H](NC(=O)[C@H](CCc1ccccc1)NC(=O)CN1CCOCC1)C(=O)N[C@@H](Cc1ccccc1)C(=O)N[C@@H](CC(C)C)C(=O)[C@@]1(C)CO1 [Carfilzomib],cell viability of combination,HCI01,70.7
same,cell viability of combination,UCD52 [2],66.5
CC1=C(C(=O)OC(C)C)C(c2cccc([N+](=O)[O-])c2)C(C(=O)OC2CN(C(c3ccccc3)c3ccccc3)C2)=C(N)N1 (stereo not given) [Azelnidipine] + CC(C)C[C@H](NC(=O)[C@H](CCc1ccccc1)NC(=O)CN1CCOCC1)C(=O)N[C@@H](Cc1ccccc1)C(=O)N[C@@H](CC(C)C)C(=O)[C@@]1(C)CO1 [Carfilzomib],cell viability of combination,HCI01,112
same,cell viability of combination,UCD52 [2],46.6
Cl.OC(c1cc(C(F)(F)F)nc2c(C(F)(F)F)cccc12)C1CCCCN1 (stereo not given) [Mefloquine hydrochloride] + CC(C)C[C@H](NC(=O)[C@H](CCc1ccccc1)NC(=O)CN1CCOCC1)C(=O)N[C@@H](Cc1ccccc1)C(=O)N[C@@H](CC(C)C)C(=O)[C@@]1(C)CO1 [Carfilzomib],cell viability of combination,HCI01,82.9
same,cell viability of combination,UCD52 [2],51.6
